These results are taken from PubChem BioAssay (NCATS).

Unmarked numbers belong to inactive results. Unless noted, no stated cut-off is given here; in the data, active means potency below about 10 µM; inactive means the rest. Some results are limits rather than exact numbers.
Potency means the concentration at half of the fitted maximal effect.

Sequence of Lysosomal acid glucosylceramidase (Homo sapiens) (P04062 whole entry, looked up): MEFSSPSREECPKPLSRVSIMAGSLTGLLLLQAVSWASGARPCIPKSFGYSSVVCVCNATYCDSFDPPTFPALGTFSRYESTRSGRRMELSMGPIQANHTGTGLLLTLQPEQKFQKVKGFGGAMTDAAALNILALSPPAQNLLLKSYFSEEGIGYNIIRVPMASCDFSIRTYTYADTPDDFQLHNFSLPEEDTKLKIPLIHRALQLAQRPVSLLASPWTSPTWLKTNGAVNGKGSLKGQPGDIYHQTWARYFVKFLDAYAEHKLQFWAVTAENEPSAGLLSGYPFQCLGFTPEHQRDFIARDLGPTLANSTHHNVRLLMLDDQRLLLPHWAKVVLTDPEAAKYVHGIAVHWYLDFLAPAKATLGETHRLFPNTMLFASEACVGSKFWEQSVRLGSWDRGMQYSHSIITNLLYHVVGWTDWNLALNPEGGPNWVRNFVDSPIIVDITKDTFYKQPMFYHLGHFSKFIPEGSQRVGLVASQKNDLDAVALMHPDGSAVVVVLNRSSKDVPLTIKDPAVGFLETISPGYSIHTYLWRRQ

In the first experiment the test system is HIV-1 nucleocapsid protein NCp7 (binding to TG oligonucleotide). Nature of the experiment: HIV Nucleocapsid (AID 346; call rule not given here;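 further: potency is for inhibitors that block NC binding and lower polarization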). The settings on record: HIV-1 NC / fluorescein-TGTGTGTG probe, fluorescence polarization. The essentials:
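10 nM TG4xF probe with 100 nM nucleocapsid protein in high-salt Hepes pH 7.5 (250mM NaCl) containing 1uM ZnCl2 and reducing agents. Compound inhibition of binding was read as fluorescein polarization after 1 hr at room temperature.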
In general terms: In fluorescence polarisation assays a small probe gives low polarisation when free and higher when bound to something large.
Turning to `O=C(Nc1ccccc1)N1CC[C@@]2(CCCNC2)C1`, the Potency is over 20 µM.

For `N#Cc1ccc(CN2CCC3(CC2)CCN(C(=O)Oc2ccccc2)CC3)cc1`, the Potency is over 20 µM.

Regarding `CS(=O)(=O)N1CCC2(CC1)CN(Cc1ccncc1)C2`, the Potency was over 20 µM.

The target in a further experiment is Lysosomal acid glucosylceramidase (Homo sapiens) (UniProt P04062). The experiment can be described thus: Glucocerebrosidase-p2 (AID 348). The settings on record: purified GBA, blue fluorogenic substrate, 40 min. The essentials:
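Normal human glucocerebrosidase (0.2 nM) with blue fluorogenic substrate (80 uM final) in citrate/phosphate pH 5.9 with 10mM sodium taurocholate, 0.01% tween-20; 40 min RT, NaOH/glycine stop; fluorescence Ex 365/Em 440; AC50 from a titration from 0.6 nM upwards.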
As for `N#Cc1ccc(CN2CC[C@@]3(CCCN(C(=O)Oc4ccccc4)C3)C2)cc1`, the Potency was over 11.4 µM.

Turning to `O=C(Oc1ccccc1)N1CCC2(CCN(Cc3ccccc3)CC2)CC1`, the Potency was over 11.4 µM.

As to `C[N+]1([O-])[C@@H]2CC(OC(=O)[C@@H](CO)c3ccccc3)C[C@@H]1[C@H]1O[C@H]12` (stereo not given in full), the Potency was over 11.4 µM.

For `CN1CCC2(CC1)CCN(C(=O)Oc1ccccc1)CC2`, the Potency was over 11.4 µM.

Turning to `O=C(Nc1cccc(F)c1)N1CC2(CCN(C(=O)Oc3ccccc3)CC2)C1`, the Potency was over 11.4 µM.

For the compound `CN1CC[C@@]2(CCCN(C(=O)c3ccco3)C2)C1`, the Potency is over 11.4 µM.

For the compound `c1cnc(N2CC[C@@]3(CCCNC3)C2)nc1`, the Potency was over 11.4 µM.

As to `COc1ccccc1CN1CC[C@@]2(CCCN(C(=O)Oc3ccccc3)C2)C1`, the Potency is over 11.4 µM.

In the case of `O=C(Nc1cccc(F)c1)N1CC[C@@]2(CCCN(C(=O)Oc3ccccc3)C2)C1`, the Potency was over 11.4 µM.

As to `Cc1ccccc1-c1cncnc1NCCc1cnc[nH]1`, the Potency was over 11.4 µM.

For `O=C(Nc1ccccc1)N1CC[C@@]2(CCCNC2)C1`, the Potency was over 11.4 µM.

As for `CN1CCCC2(CCN(C(=O)c3ccncc3)CC2)C1`, the Potency was over 11.4 µM.
